Binding signal data for 47 sequences are collected here from paper PMC10726135, “HNF4α isoforms regulate the circadian balance between carbohydrate and lipid metabolism in the liver”.

In all, about 18,000 sequences were measured (“log2 normalized intensity”: median about 0.36, highest 2% from about 7.3 on). Many of the other results were omitted from the sample, so the highest values are more common in it than they were.

The target of this experiment is T1, HNF4alpha8 (COS-7 nuclear extract) (Homo sapiens, UniProt P41235-5 1-452).
T1 sequence: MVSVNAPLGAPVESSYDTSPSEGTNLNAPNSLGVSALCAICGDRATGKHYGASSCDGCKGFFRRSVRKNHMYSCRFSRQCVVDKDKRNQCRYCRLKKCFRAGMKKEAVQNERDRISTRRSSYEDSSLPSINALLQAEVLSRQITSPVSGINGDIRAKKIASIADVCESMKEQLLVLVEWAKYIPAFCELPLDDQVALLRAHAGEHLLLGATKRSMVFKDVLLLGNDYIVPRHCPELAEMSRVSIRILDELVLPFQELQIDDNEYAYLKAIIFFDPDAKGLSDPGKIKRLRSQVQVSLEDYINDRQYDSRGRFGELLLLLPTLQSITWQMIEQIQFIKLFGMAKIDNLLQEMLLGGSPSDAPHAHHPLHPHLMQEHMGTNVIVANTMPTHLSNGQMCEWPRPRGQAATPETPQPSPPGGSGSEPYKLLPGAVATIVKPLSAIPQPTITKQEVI
The experiment is described as follows: protein-binding microarray; COS-7 nuclear extract on double-stranded Agilent 4x180k PBM; binding buffer, salt, pH and temperature not given in the material; high values mean tight binding. The note with it: chain copies: 2; label: 3' end of strand 1 on the slide; dsDNA, one strand shown. The procedure, abridged:
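Using CaPO4, COS-7 cells were transiently transfected with a human HNF4α isoform expression vector, and their nuclear extracts were applied to a custom Agilent SurePrint G3 4x180k double-stranded oligonucleotide array (~60 nt; ~44,000 test sequences in quadruplicate). Bound HNF4α was imaged at 2-µm resolution with an Agilent G2565CA scanner. Agilent software supplied the background-corrected, normalized gProcessedSignal that serves as the binding signal.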
Turning to “TCTTGTCCTTCCCCTTTTGTGTTTGTCCCTGCCTAGGGAGATTAGAGTATCGGTCGA”, the binding signal worked out at 3.03 log2 normalized intensity.

With “TCCAGTGGACATTGGCCCTTTGACCTTTAAGCCTAGGGAGATTAGAGTATCGGTCGA”, the binding signal worked out at 8.05 log2 normalized intensity.

For “TTCCCTTGGAATGCCAGATGACCTTTGCCCGCCTAGGGAGATTAGAGTATCGGTCGA”, the binding signal was 10.2 log2 normalized intensity.

As for “ATATAAAAACTAACCATACTGAGTGTTGGTGCCTAGGGAGATTAGAGTATCGGTCGA”, the binding signal is -0.252 log2 normalized intensity.

On to “GCCACCCTCCTCTCTGGGTCAAAGGTCATCGCCTAGGGAGATTAGAGTATCGGTCGA”, for which the binding signal turned out to be 10.2 log2 normalized intensity.

For the sequence “TGCTAGAGTACTTGGACTTTAACCTTTAGAGCCTAGGGAGATTAGAGTATCGGTCGA”, the binding signal came to 9.71 log2 normalized intensity.

On to “TGCCCTCACAGGTTCCAGCATGGACTTCACGCCTAGGGAGATTAGAGTATCGGTCGA”, for which the binding signal turned out to be 3.32 log2 normalized intensity.

Consider “ACACTGGGCTAGAGGTCTTAATCTTTTTACGCCTAGGGAGATTAGAGTATCGGTCGA”, for which the binding signal was 1.15 log2 normalized intensity.

In the case of “CTGCCCTTTGGAACCTGCCCTCTGTCCCATGCCTAGGGAGATTAGAGTATCGGTCGA”, the binding signal was 4.63 log2 normalized intensity.

Turning to “TTGCAGACCTTGGTCAAAGTGACACATTCCGCCTAGGGAGATTAGAGTATCGGTCGA”, the binding signal amounted to 0.772 log2 normalized intensity.

In the case of “CCTTTGCCCTCCAAACTGAGAGATTTTTTCGCCTAGGGAGATTAGAGTATCGGTCGA”, the binding signal was 1.05 log2 normalized intensity.

With “CCTCCAGGCCCCAGCCACGCCCTCTAACCCGCCTAGGGAGATTAGAGTATCGGTCGA”, the binding signal is 3.33 log2 normalized intensity.

Regarding “AGTTTTGCAACATACTGAAAAAGGGTTGTGGCCTAGGGAGATTAGAGTATCGGTCGA”, the binding signal was determined as 1.23 log2 normalized intensity.

With “TATCTGGTTCAAAGGTCATTTCTGCTTGCAGCCTAGGGAGATTAGAGTATCGGTCGA”, the binding signal came to 6.43 log2 normalized intensity.

In the case of “CTGTGCTGCCCTTTGCCCTTTGGGAAGGGGGCCTAGGGAGATTAGAGTATCGGTCGA”, the binding signal is 6.59 log2 normalized intensity.

With “AATCATGGGCCCACAGATGATCAAAGGTCAGCCTAGGGAGATTAGAGTATCGGTCGA”, the binding signal stood at 7.91 log2 normalized intensity.

Consider “ATGACCCAAACTTCACAAAAATGAGTGCAAGCCTAGGGAGATTAGAGTATCGGTCGA”, for which the binding signal is -0.806 log2 normalized intensity.

For “TTCAGTCTTTGTCTTAGCCTGCTCTTTTCCGCCTAGGGAGATTAGAGTATCGGTCGA”, the binding signal came to 1.12 log2 normalized intensity.

As for “GACCTCTGCCCTTCCACCCACTTTATCTTCGCCTAGGGAGATTAGAGTATCGGTCGA”, the binding signal is 3.59 log2 normalized intensity.

Turning to “TGCCAGCCCCGAGATAACCCCTCTCCAAGCGCCTAGGGAGATTAGAGTATCGGTCGA”, the binding signal stood at 4.43 log2 normalized intensity.

In the case of “CGACCCCTCGAGGCAACCTTTGACCTGGTAGCCTAGGGAGATTAGAGTATCGGTCGA”, the binding signal was found to be 8.16 log2 normalized intensity.

For “GCCAAAGGTCAGAGTTGAACCCTTGGGGCTGCCTAGGGAGATTAGAGTATCGGTCGA”, the binding signal was found to be 4.38 log2 normalized intensity.

“TCAGTTGCAGAAAAACAGGTTCTGCAACACGCCTAGGGAGATTAGAGTATCGGTCGA”: the binding signal is 0.876 log2 normalized intensity.

With “AGCCTCTATGTCAGGCCATTTCACCTTTGCGCCTAGGGAGATTAGAGTATCGGTCGA”, the binding signal amounted to 4.57 log2 normalized intensity.

On to “TTTGTCCCCCACCTGTGAAGATAAGCTGTCGCCTAGGGAGATTAGAGTATCGGTCGA”, for which the binding signal came to 3.17 log2 normalized intensity.

As for “TTCTTTTTGAAGCAAAGCCTTTGAGCAGATGCCTAGGGAGATTAGAGTATCGGTCGA”, the binding signal was 0.807 log2 normalized intensity.

“GGGGTCAAAGTCCCCTGAGCTTGAGTCCATGCCTAGGGAGATTAGAGTATCGGTCGA”: the binding signal was found to be 6 log2 normalized intensity.

“ATGTGACCTTTTGGACCACAGAGTGACCTGGCCTAGGGAGATTAGAGTATCGGTCGA”: the binding signal is 5.66 log2 normalized intensity.

On to “CCCTGGTCTCTCTTACCCAACCAAAAACAAGCCTAGGGAGATTAGAGTATCGGTCGA”, for which the binding signal is 3.38 log2 normalized intensity.

With “TTCAGCCGCTTTGAGGTCAATGGTAGAAAAGCCTAGGGAGATTAGAGTATCGGTCGA”, the binding signal was determined as 1.85 log2 normalized intensity.

Consider “TGCCCTTTGGCCCCCAGAGCCCCGTGTCTCGCCTAGGGAGATTAGAGTATCGGTCGA”, for which the binding signal was found to be 5.63 log2 normalized intensity.

On to “CATCATAAACCCGATCCTTACTATTAGGTCGCCTAGGGAGATTAGAGTATCGGTCGA”, for which the binding signal was 1 log2 normalized intensity.

Turning to “GTGACTACCTGGTTAAAAGGACAACCTTCGGCCTAGGGAGATTAGAGTATCGGTCGA”, the binding signal came to -0.397 log2 normalized intensity.

Take “TCCTGAGTGATTGTAGTGTCATTGTTATTTGCCTAGGGAGATTAGAGTATCGGTCGA”: the binding signal is 1.98 log2 normalized intensity.

Take “TAGCCTTATCTCAGATGAGACTTTGGACTTGCCTAGGGAGATTAGAGTATCGGTCGA”: the binding signal stood at 8.64 log2 normalized intensity.

Turning to “GATTGACTCAGGCATTCTGACCTTTGTCTCGCCTAGGGAGATTAGAGTATCGGTCGA”, the binding signal came to 7.94 log2 normalized intensity.

Take “TTAGCTATCAGTGTTGACCTCTGGACCTCAGCCTAGGGAGATTAGAGTATCGGTCGA”: the binding signal was found to be 7.79 log2 normalized intensity.

As for “TGCTCTCAGCACACTCTGGTACCATGGATGGCCTAGGGAGATTAGAGTATCGGTCGA”, the binding signal amounted to 0.953 log2 normalized intensity.

Take “GCCTGCCCTTCGCTCCCCGACCTCCTGCTGGCCTAGGGAGATTAGAGTATCGGTCGA”: the binding signal is 2.62 log2 normalized intensity.

With “CTTGACCTTTGATCCAGGCTCAGTGGGCGTGCCTAGGGAGATTAGAGTATCGGTCGA”, the binding signal was 5.72 log2 normalized intensity.

As to “GAGAGAGAGAGAGGTGGGCAAAGGTCTCAAGCCTAGGGAGATTAGAGTATCGGTCGA”, the binding signal is 3.68 log2 normalized intensity.

Regarding “GATGTTCTACACTGCTTACCCTGCAGTGTGGCCTAGGGAGATTAGAGTATCGGTCGA”, the binding signal is -0.757 log2 normalized intensity.

With “AGGTACTGGTAGCCTGGGCCCCAGGGGACGGCCTAGGGAGATTAGAGTATCGGTCGA”, the binding signal was -0.625 log2 normalized intensity.

With “ACATCAGAAGTTGGACTTTGTACATTCCAAGCCTAGGGAGATTAGAGTATCGGTCGA”, the binding signal was determined as 8.13 log2 normalized intensity.

In the case of “GTCCAAAGGTCAGCAAGCCTGGAGTTCTGAGCCTAGGGAGATTAGAGTATCGGTCGA”, the binding signal was found to be 5.05 log2 normalized intensity.

On to “GAAAATATTTCTCTGAACTTTGACCTATAGGCCTAGGGAGATTAGAGTATCGGTCGA”, for which the binding signal came out at 9.31 log2 normalized intensity.

Regarding “GTGGCTACCTGTGCAGATATTTAACCTTTGGCCTAGGGAGATTAGAGTATCGGTCGA”, the binding signal was determined as 4.61 log2 normalized intensity.
